Among all 350,000 compounds or so, about 2,400 (0.69%) were called active. This is one part of a sample in which actives are shown more often than they occur. No stated cut-off is given here; in the data, active means inhibition above about 41%; inconclusive means no clear call, values can overlap the other calls; inactive means below that.

This experiment in a line: blockers of LMP1-induced NF-kB reporter signal – cell-based, luminescence, single point, primary screen (AID 504558).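 Further: 0% = neutral control wells and 100% = reference inhibitor control.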 The note with it: LMP1-induced NF-kappaB luciferase reporter cells, at 12.5 µM, hits give high values.
In the case of `O=C(NN=Cc1ccccc1O)NN=Cc1ccccc1O`, the inhibition (commonly the change of the read-out against control, counted positive when it falls) is 33.4% (inactive).

Turning to `CCN1C(=O)[C@H]2[C@@H](c3ccc(C(F)(F)F)cc3)N[C@]3(CCCN(Cc4ccc(Br)cc4)C3=O)[C@H]2C1=O`, the inhibition is 33.7% (inactive).

Consider `CC1(C)CC(=O)C=C(N2CCOCC2)C1`, for which the inhibition was 7.14% (inactive).

Turning to `COc1ccc(-c2cnc3c(c2)C(=O)N([C@H](C)CO)C[C@@H](C)[C@H](CN(C)Cc2ccccc2)O3)cc1`, the inhibition was -7.99% (inactive).

With `CCCCN1C[C@H](c2ccc(Br)cc2)[C@@H](CC(=O)Nc2ccc(Br)cc2)C1=O`, the inhibition is 1.53% (inactive).

For the compound `CC(OC(=O)c1cccc(S(=O)(=O)N2CCOCC2)c1)C(=O)NCC1CCCCC1` (centres undefined), the inhibition is -1.25% (inactive).

In the case of `CC[C@]1(C(=O)OC)[C@H]2C(=O)N(Cc3ccccc3)C(=O)[C@H]2[C@H]2CN=C(SCc3ccc(C#N)cc3)N21`, the inhibition was 61.8% (active).

`CC1CCCC(NC(=O)COC(=O)c2ccccc2C(=O)N(C)C2CCCCC2)C1C` (centres undefined): the inhibition was -11.2% (inactive).

In the case of `C[C@@H]1CN([C@H](C)CO)C(=O)CCCn2cc(nn2)CO[C@H]1CN(C)S(C)(=O)=O`, the inhibition was 1.59% (inactive).

For the compound `Brc1ccc2ncnc(NCc3cccnc3)c2c1`, the inhibition was 27.2% (inactive).

For `CCOC(=O)c1c(C)[nH]c2c1-c1ccccc1C(=O)C2=O`, the inhibition is 92.7% (active).

Regarding `CC(C)=CCc1ccc(O)c(=O)cc1C(C)C`, the inhibition was 52.9% (active).

As for `C/C(=N\OCC(=O)O)c1ccc(Cl)cc1`, the inhibition is -9.17% (inactive).

As for `C[C@@H]1CN([C@H](C)CO)S(=O)(=O)c2ccc(C#CC3CCCCC3)cc2O[C@H]1CN(C)C(=O)Cc1ccncc1`, the inhibition was -11.3% (inactive).

In the case of `COc1ccc(C2=Nc3cc(C)ccc3OC2)cc1`, the inhibition is 91.3% (active).

Take `C[C@H]1CN([C@@H](C)CO)C(=O)c2cc(Br)cnc2O[C@H]1CN(C)S(=O)(=O)c1cccs1`: the inhibition is -1.05% (inactive).

Take `CN(C)CCCN(C(=O)c1ccc(S(=O)(=O)N2CCCc3ccccc32)cc1)c1nc2ccc(F)cc2s1`: the inhibition was -4.71% (inactive).

With `O=C(c1ccccc1)N1CCN(c2cc(-c3ccccc3)nc3cc(-c4cccc(Cl)c4)nn23)CC1`, the inhibition is -2.14% (inactive).

Consider `CC(Sc1ccc(S(=O)(=O)N2CCN(C)CC2)cn1)C(=O)NC1CCCC(C)C1C` (centres undefined), for which the inhibition is -17.5% (inactive).

For `O=C(O)CCCc1ccccc1`, the inhibition is 65.7% (active).

In the case of `CCCN=C1N(C)C[C@@H]2[C@@H]3C(=O)N(Cc4ccccc4)C(=O)[C@@H]3[C@](C)(C(=O)OC)N12`, the inhibition is -3.21% (inactive).

Consider `O=C(Nc1cccc2ccccc12)NC1CC1`, for which the inhibition is -3.72% (inactive).

For `Cc1csc(NC(=O)c2ccc(-c3ccc(Cl)cc3Cl)o2)n1`, the inhibition was 5.23% (inactive).

With `Cc1ccc(C(=O)OCC(=O)NC2CCCCCCC2)cc1C`, the inhibition is 7.43% (inactive).

With `O=C(C1=C[C@H](c2coc3ccccc3c2=O)C[C@H](OCc2ccc(CO)cc2)O1)N1CCN(Cc2ccccc2)CC1`, the inhibition was 72.5% (active).

For `COc1cccc(-n2c(=S)[nH]c3c(oc4ccccc43)c2=O)c1`, the inhibition was -10.2% (inactive).

With `CNC(=O)c1ccc(CN(C)C(=O)c2cc(C3CC3)nc3c2cnn3C(C)C)cc1`, the inhibition was -3.68% (inactive).

Take `COc1ccc(-c2cc(C(=O)N/N=C/c3cccnc3)c3ccccc3n2)c(OC)c1`: the inhibition was 1.36% (inactive).

For the compound `COc1cc2nnn(-c3ccncc3)c2cc1OC`, the inhibition is -4.43% (inactive).

Regarding `COc1ccc(CC(=O)Nc2sc(Cc3ccccc3)c(C)c2C(N)=O)cc1`, the inhibition is 0.44% (inactive).

As to `CC(/C=N/NC(=O)c1cc(-c2ccc3ccccc3c2)n[nH]1)=C\c1ccco1`, the inhibition was -39.1% (inactive).

Turning to `COc1cccc(CNc2nc(C(F)(F)F)nc3ccccc23)c1`, the inhibition was -0.361% (inactive).

Regarding `O[C@@H]1C[C@H](c2ccccc2)N(Cc2cccs2)C[C@H]1n1cc(C2CC2)nn1`, the inhibition was -8.56% (inactive).

Turning to `CC1CCCC(C)N1C(=O)COC(=O)c1ccccc1C(=O)c1ccccc1` (centres undefined), the inhibition was -3.93% (inactive).

As for `COc1ccccc1NC(=O)c1ccc2nc(N3C(=O)CCC3=O)sc2c1`, the inhibition is -13.5% (inactive).

Regarding `COc1ccc(Nc2ncnc3ccc(Br)cc23)c(OC)c1`, the inhibition is 69.1% (active).

With `Cc1ccc(-c2nc3ccc(Cl)cn3c2Cc2ccccc2)cc1`, the inhibition is -21.9% (inactive).

On to `CCCCCOC(=O)c1ccc(N2C(=O)C3C4C=CC(C4)C3C2=O)cc1` (centres undefined), for which the inhibition is 0.71% (inactive).

As to `CCCCCCn1c(=O)n2n(c1=O)C[C@]1(OC(=O)NCc3ccc(OC)c(OC)c3)CN(S(=O)(=O)c3ccc(C)cc3)C[C@]1(O)C2`, the inhibition was -11.4% (inactive).

Consider `Cc1cc(N/C=C\C(=O)c2ccc(Cl)c(Cl)c2)no1`, for which the inhibition was -16.1% (inactive).

For the compound `CC1=C(C(=O)Nc2cccc(C(=O)NCC(C)c3ccccc3)c2)SCCO1` (centres undefined), the inhibition was -2.25% (inactive).

As for `Cc1cccc(C)c1NC(=S)N1CCCCCC1`, the inhibition is 23.1% (inactive).

In the case of `O=C(Cc1ccccc1)N1N=C(c2ccncc2)CC1(O)C(F)(F)F` (centres undefined), the inhibition is 4.93% (inactive).

On to `Cc1ccc(-c2cc(C(=O)N/N=C/C=C/c3ccco3)c3ccccc3n2)cc1C`, for which the inhibition is 60.7% (active).

On to `CCN(Cc1ccncc1)C(=O)CCc1ccccc1`, for which the inhibition was 78.9% (active).

For the compound `O=C(Nc1ccc(Cl)cn1)c1ccccc1-c1ccccc1`, the inhibition was 3.03% (inactive).

Consider `O=S1(=O)CCN(Cc2ccccc2)CC1`, for which the inhibition is 0.572% (inactive).

On to `CCCCCCN1C[C@@H](O)[C@H](n2cc(COC(=O)c3ccccc3)nn2)C[C@@H]1c1ccc(Cl)cc1`, for which the inhibition was 1.86% (inactive).

Take `Cc1ccc(C(=O)NC(C)C(c2cccs2)N2CCOCC2)cc1C` (centres undefined): the inhibition was 3.97% (inactive).

Consider `COc1cccc(OCC(=O)NCCS(=O)(=O)N2CCN(c3ccccc3)CC2)c1`, for which the inhibition is 1.31% (inactive).

Take `CCC(C)Cn1c(O)cc2nn(-c3nc4ccccc4s3)c(=O)c-2c1C` (centres undefined): the inhibition is 51.8% (active).

Consider `COc1ccc(C(=O)OCC(=O)c2cc(C)n(CC3CCCO3)c2C)cc1[N+](=O)[O-]` (centres undefined), for which the inhibition is 12.7% (inactive).

As to `CC[C@H]1CN2CCc3cc(OC)c(OC)cc3[C@@H]2C[C@@H]1C[C@H]1NCCc2cc(OC)c(OC)cc21`, the inhibition is 89.9% (active).

As for `O=C(CCN1CCN(C/C=C/c2ccccc2)CC1)Nc1ccccc1Cl`, the inhibition is 5.35% (inactive).

Values taken from PubChem BioAssay AID504558 (Broad Institute, 2011).
